# Data: publication PMC8136818, “Evolving origin-of-transfer sequences on staphylococcal conjugative and mobilizable plasmids—who’s mimicking whom?”
# Columns and labels:
# Conditions in all cases: protein: recombinant; tags: His6-TEV, cleaved; chain copies: 4
# SmpO45 [1] = biological target: T1, SmpO45 (Staphylococcus aureus plasmid pWBG745, UniProt UPI0001BEA8D3 1-84); experiment: SPR (ReDCaT); 250 mM NaCl; 10 mM HEPES, 3 mM EDTA, 0.05% Tween 20, NaCl 150 mM (SmpO49 screens), 300 mM (SmpO45, SmpO408, SmpOUNa screens) or 250 mM (Table S4); pH and temperature not stated; protein 1 uM; high values mean tight binding
# T1 sequence: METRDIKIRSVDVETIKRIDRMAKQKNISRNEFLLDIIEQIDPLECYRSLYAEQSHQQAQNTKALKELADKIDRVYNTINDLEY
# SmpOUNa [2] = biological target: T2, SmpOUNa (plasmid pC02); experiment: as above
# T2 chain: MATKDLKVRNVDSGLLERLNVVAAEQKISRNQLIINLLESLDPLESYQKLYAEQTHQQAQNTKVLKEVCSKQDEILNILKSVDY
# SmpO408 = biological target: T3, SmpO408 (Staphylococcus aureus M0408); experiment: as above
# T3 chain: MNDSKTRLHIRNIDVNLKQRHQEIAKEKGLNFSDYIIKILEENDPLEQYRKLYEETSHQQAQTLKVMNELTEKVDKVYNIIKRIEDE
# SmpO49-F7K = biological target: T4, SmpO49-F7K (Staphylococcus aureus plasmid pWBG749, UniProt UPI0001BEA96A 1-84, F7K); experiment: as above
# T4 sequence: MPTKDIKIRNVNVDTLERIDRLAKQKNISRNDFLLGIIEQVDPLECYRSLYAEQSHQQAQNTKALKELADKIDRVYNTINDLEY
# SmpO49 = biological target: T5, SmpO49 (Staphylococcus aureus plasmid pWBG749, UniProt UPI0001BEA96A 1-84); experiment: SPR (ReDCaT); 150 mM NaCl; 10 mM HEPES, 3 mM EDTA, 0.05% Tween 20, NaCl 150 mM (SmpO49 screens), 300 mM (SmpO45, SmpO408, SmpOUNa screens) or 250 mM (Table S4); pH and temperature not stated; protein 1 uM; high values mean tight binding
# T5 sequence: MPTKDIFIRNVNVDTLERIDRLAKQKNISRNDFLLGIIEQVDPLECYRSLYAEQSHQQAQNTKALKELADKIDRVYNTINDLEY
# Outline: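 Tag-cleaved protein, expressed in E. coli BL21(DE3)pLysS and purified by nickel-affinity and size-exclusion chromatography, was screened on a Biacore T200 SA chip by reusable DNA capture. OriT oligonucleotides were captured at 1 μM on Fc2, with a control linker on Fc1. Protein at 1 μM was injected at 30 μl/min (60 s contact, 60 s dissociation) in 10 mM HEPES, 150 mM NaCl, 3 mM EDTA, 0.05% Tween 20. DNA binding is reported as %Rmax.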
# SmpO45 [3] = biological target: T1, SmpO45; experiment: SPR (ReDCaT); 300 mM NaCl; 10 mM HEPES, 3 mM EDTA, 0.05% Tween 20, NaCl 150 mM (SmpO49 screens), 300 mM (SmpO45, SmpO408, SmpOUNa screens) or 250 mM (Table S4); pH and temperature not stated; protein 1 uM; high values mean tight binding
# Outline: (§1)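 The running buffer was 10 mM HEPES, 300 mM NaCl, 3 mM EDTA, 0.05% Tween 20, and protein at 1 μM was injected at 30 μl/min for 60 s contact and 60 s dissociation. The protein had been expressed in E. coli BL21(DE3)pLysS, cleaved of its tag, and purified by nickel-affinity and size-exclusion chromatography. OriT oligonucleotides were captured at 1 μM on Fc2 of a Biacore T200 SA chip by reusable DNA capture, and a linker was captured on Fc1. Values are DNA binding expressed as %Rmax.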
# SmpOSep = biological target: T6, SmpOSep (Staphylococcus epidermidis VCU120); experiment: SPR (ReDCaT); 250 mM NaCl; 10 mM HEPES, 3 mM EDTA, 0.05% Tween 20, NaCl 150 mM (SmpO49 screens), 300 mM (SmpO45, SmpO408, SmpOUNa screens) or 250 mM (Table S4); pH and temperature not stated; protein 1 uM; high values mean tight binding
# T6 chain: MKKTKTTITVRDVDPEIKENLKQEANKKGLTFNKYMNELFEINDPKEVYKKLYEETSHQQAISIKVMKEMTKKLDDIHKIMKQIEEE
# SmpOUNa [4] = biological target: T2, SmpOUNa; experiment: SPR (ReDCaT); 300 mM NaCl; 10 mM HEPES, 3 mM EDTA, 0.05% Tween 20, NaCl 150 mM (SmpO49 screens), 300 mM (SmpO45, SmpO408, SmpOUNa screens) or 250 mM (Table S4); pH and temperature not stated; protein 1 uM; high values mean tight binding
# Outline: as §1
binder,measurement,setting,value
ossAUNa (dsDNA) DNA 1: GTGACCCCCATAAGAT DNA 2: ATCTTATGGGGGTCAC,binding signal,SmpO45 [1],1.6 %Rmax
same,binding signal,SmpOUNa [2],12.4 %Rmax
same,binding signal,SmpO408,2.9 %Rmax
same,binding signal,SmpO49-F7K,3.5 %Rmax
ossA49-15 (dsDNA) DNA 1: TTTATGATATCACTTT DNA 2: AAAGTGATATCATAAA,binding signal,SmpO49,26.8 ± 1.07 %Rmax
ossA45-4 (dsDNA) DNA 1: ATTCTGGGGTCACTTT DNA 2: AAAGTGACCCCAGAAT,binding signal,SmpO45 [3],33.4 ± 0.753 %Rmax
OT49.11 (dsDNA) DNA 1: CCGATGATAGCAAATTCCCCTTATGCTCTT DNA 2: AAGAGCATAAGGGGAATTTGCTATCATCGG,binding signal,SmpO49,0.467 ± 0.033 %Rmax
ossA45-3 (dsDNA) DNA 1: ATAGTGGGGTCACTTT DNA 2: AAAGTGACCCCACTAT,binding signal,SmpO45 [3],31.73 ± 0.268 %Rmax
ossA45-14 (dsDNA) DNA 1: ATTGTGGGGTCACATT DNA 2: AATGTGACCCCACAAT,binding signal,SmpO45 [3],38.9 ± 1.1 %Rmax
ossA45-5 (dsDNA) DNA 1: ATTGAGGGGTCACTTT DNA 2: AAAGTGACCCCTCAAT,binding signal,SmpO45 [3],13.5 ± 0.663 %Rmax
ossA45 (dsDNA) DNA 1: ATTGTGGGGTCACTTT DNA 2: AAAGTGACCCCACAAT,binding signal,SmpO45 [1],37.5 %Rmax
same,binding signal,SmpO45 [3],36.5 ± 3.64 %Rmax
same,binding signal,SmpOUNa [2],7.1 %Rmax
same,binding signal,SmpO408,10.7 %Rmax
same,binding signal,SmpOSep,2.9 %Rmax
same,binding signal,SmpO49-F7K,31.3 %Rmax
ossA49-12 (dsDNA) DNA 1: TTTATGATATCTCTAT DNA 2: ATAGAGATATCATAAA,binding signal,SmpO49,5.13 ± 0.452 %Rmax
ossA49-13 (dsDNA) DNA 1: TTTATGATATCAGTAT DNA 2: ATACTGATATCATAAA,binding signal,SmpO49,18.1 ± 1.02 %Rmax
ossA49-14 (dsDNA) DNA 1: TTTATGATATCACAAT DNA 2: ATTGTGATATCATAAA,binding signal,SmpO49,24.9 ± 1.06 %Rmax
OT49.4 (dsDNA) DNA 1: GTTTTTATGATATCACTATGAAATGTCCTA DNA 2: TAGGACATTTCATAGTGATATCATAAAAAC,binding signal,SmpO49,17 ± 0.325 %Rmax
ossA45-13 (dsDNA) DNA 1: ATTGTGGGGTCAGTTT DNA 2: AAACTGACCCCACAAT,binding signal,SmpO45 [3],30.8 ± 1.19 %Rmax
OTUNa For/Rev_14 (dsDNA) DNA 1: TTGAAATATCTGGCTTCGCCAGATTACCCA DNA 2: TGGGTAATCTGGCGAAGCCAGATATTTCAA,binding signal,SmpOUNa [4],1.29 ± 0.0865 %Rmax
OT45.11 (dsDNA) DNA 1: TATGGGGTCATATTTCCCTTATGCTCTTAC DNA 2: GTAAGAGCATAAGGGAAATATGACCCCATA,binding signal,SmpO45 [3],21.2 ± 1.26 %Rmax
ossA45-10 (dsDNA) DNA 1: ATTGTGGGGACACTTT DNA 2: AAAGTGTCCCCACAAT,binding signal,SmpO45 [3],6.42 ± 0.416 %Rmax
OT45.4 (dsDNA) DNA 1: TTTATTGTGGGGTCACTTTAAATTCTTTAA DNA 2: TTAAAGAATTTAAAGTGACCCCACAATAAA,binding signal,SmpO45 [3],29.4 ± 1.33 %Rmax
ossA49-1 (dsDNA) DNA 1: ATTATGATATCACTAT DNA 2: ATAGTGATATCATAAT,binding signal,SmpO49,26.7 ± 1.94 %Rmax
OT45.10 (dsDNA) DNA 1: CCCCATAAAATATGGGGTCATATTTCCCTT DNA 2: AAGGGAAATATGACCCCATATTTTATGGGG,binding signal,SmpO45 [3],31.8 ± 2.19 %Rmax
ossA45-15 (dsDNA) DNA 1: ATTGTGGGGTCACTAT DNA 2: ATAGTGACCCCACAAT,binding signal,SmpO45 [3],38.6 ± 1.09 %Rmax
